Assay outcomes (PubChem)
The list is not random: actives were taken first. Their share in the collection is about 21%.
Pf growth 96h = P. falciparum growth inhibition at 96 hour, primary screen for plastid delayed-death inhibitors; P. falciparum luciferase reporter growth, 96 h; Potency, µM (titrated, usually from 28.7 µM), inactives show at the top dose activity change, negative = inhibition, usual class: inhibitors; 6.9% of 320,000 active; AID 504834; note: potency is the fitted concentration of half-maximal effect; % is set by controls: 0 for no effect and ±100 for the full control effect
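Two-generation exposure (96 h) targets delayed-death phenotype. Reporter parasites carrying integrated firefly luciferase, in red cells at 2% hematocrit and 0.05% parasitemia final, kept at 37 C, 5% CO2; luminescence loss indicates inhibition.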
Cycloheximide cs = counter-screen hit for Shiga toxin inhibitors, cycloheximide; cell reporter, cycloheximide protein synthesis inhibition counterscreen; max response, %; 12% of 300,000 active; AID 2314; in the data active = max response mostly above about 13%, no sharp cut-off; inactive = mostly below about 14%; note: read at 38.3 µM for the half of the compounds with a filed dose; 0% is about no effect
Shiga toxin inh = Shiga toxin inhibition; Vero cells, Shiga toxin protein synthesis inhibition reporter; inhibition, % at 38.7 µM; 9.2% of 290,000 active; AID 2315; in the data active = inhibition mostly above about 28%, no sharp cut-off; inactive = mostly below about 43%; note: 0% is about no effect
NS1 function inh = influenza NS1 inhibition. Potency, µM (top dose mostly 46.1 µM), for inactives: top-dose activity, positive = more growth. 0.4% of 270,000 active. AID 2326; calls by dose curve; note: potency is the fitted concentration of half-maximal effect; actives are rising curves; nearly all actives have a fitted effect of over 50% in size
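Compounds were scored for reversing the slow growth caused by influenza A NS1 in S. cerevisiae, measured by optical density at 600 nm. Assay medium contained 2% galactose at pH 6.0; NS1-free yeast of the same strain were the positive control.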
Pf growth 48h = inhibits P. falciparum growth in the first generation, 48 h | P. falciparum luciferase growth in erythrocytes, 48 h | Potency, µM (series often up to 28.7 µM), for the others: top-dose activity change, negative = inhibition, actives largely listed as inhibitors | 5.9% of 310,000 active | AID 504832; note: potency is the fitted concentration of half-maximal effect; % is set by controls: 0 for no effect and ±100 for the full control effect
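In quantitative HTS format, infected erythrocytes bearing luciferase-reporter parasites were treated for a single generation at 37 C. Luminescence after adding detection reagent served as the growth measure.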
* = called active by the depositor; i = inactive; ? = inconclusive; nt = no result given. Unless noted, calls come from the whole dose curve; as a rule, active = well fitted inhibition curve with a large enough effect; inconclusive = small, poorly fitted or top-dose-only effect, or another doubt; inactive = no such curve, though single readings can be large or run the other way.

SMILES | Pf growth 96h | Cycloheximide cs | Shiga toxin inh | NS1 function inh | Pf growth 48h
CN1CCC(NC(=O)NC2CCCCC2)CC1 | ? | 0.8 | 3.5 | 3.4% | -3.2%
O=C1CCCc2nc3c(cc21)C(O)Oc1c-3ccc2ccccc12 (centres undefined) | i | 48.8* | 65.0* | nt | 179.7%
Cc1cccc(C)c1OCC(=O)N1CCc2ccccc2C1 | 7.38µM* | -2.2 | nt | -83.8% | ?
CCCN1C(=O)/C(=C/c2ccc(N3CCCC3)c(C)c2)NC1=S | -16.2% | 18.9* | 50.2* | -17.1% | ?
CNC(=O)C1Cc2ccccc2CN1S(=O)(=O)c1ccc(OC)c(OC)c1 (centres undefined) | -29.5% | -1.5 | nt | 7.4% | ?
CCN(Cc1ccccc1OC)CC1CCCN(CCc2cccc(OC)c2)C1 (centres undefined) | 4.2% | 1.5 | 0.3 | -9.2% | ?
Cc1cc(NO)nc(-c2ccc(Br)cc2)n1 | nt | 47.2* | 108.7* | -1.8% | ?
Cc1[nH]nc2c1C(c1ccccc1F)CC(=O)N2 (centres undefined) | 73.3% | 13.3* | -11.2 | ? | 13.9%
c1coc(-c2nnc(-c3ccco3)nn2)c1 | 6.57µM* | 46.5* | 42.6* | 8.8% | ?
COCc1ccc(C(=O)N2CCCCC2C(=O)Nc2ccc(-n3nc(C)cc3C)cc2)o1 (centres undefined) | 11.7µM* | 0.5 | -2.4 | 4.1% | -11.4%
COc1ccccc1NC(=O)C1CCN(S(=O)(=O)c2ccc3c(c2)NC(=O)C(C)S3)CC1 (centres undefined) | ? | 4.3 | -4.3 | 17.2% | 11.7µM*
N#Cc1ccncc1S(=O)c1ccc(Cl)cc1 (centres undefined) | 41.5% | 7.6 | -1.5 | -3.1% | 42.4%
Cc1nc2ccccc2n(CC(=O)Nc2cc(Cl)cc(Cl)c2)c1=O | 12.7% | -3.2 | -5.6 | -3.9% | ?
CC(C)c1nc(CNC(=O)c2cc(COc3c(F)cccc3F)on2)cs1 | -21.6% | 0.7 | -3.4 | -2.0% | 10.4%
CC(C)c1ccc(OCc2nnc(SCC(=O)N3CCCCC3)o2)cc1 | 86.4% | 31.8* | 26.5 | 2.0% | -9.1%
CN=C1S/C(=C\c2ccc(OCC(=O)OC)c(OC)c2)C(=O)N1C | 25.0% | 13.0* | nt | -33.3% | -3.2%
CC(=O)NC(=S)Nc1cccc([N+](=O)[O-])c1 | 15.3% | -3.0 | -7.1 | 6.5% | 7.4%
C=CCSC(=S)NC1CCS(=O)(=O)C1 (centres undefined) | -7.7% | -6.9 | 6.9 | 1.7% | -3.7%
CCc1cccc(NC(=O)COC(=O)c2cc([N+](=O)[O-])ccc2N2CCOCC2)c1 | 8.2% | nt | nt | nt | ?
COCCn1nnnc1C(c1cc2cc(C)ccc2[nH]c1=O)N1CCN(C2CCCCC2)CC1 (centres undefined) | nt | 16.5 | -29.9 | 1.7% | 17.2%
CCCC1Oc2ccccc2C(=O)N(CC(=O)c2ccc3c(c2)OCCO3)C1=O (centres undefined) | 20.6% | 20.6* | 28.6 | -7.4% | 4.3%
Cc1ccccc1-c1nnc(-c2ccc(Cl)cc2)o1 | 112.3% | 57.8* | 104.1* | -13.8% | nt
O=C(NC1CCCCC1)Oc1ccccc1 | 0.0% | 29.6* | 51.5 | -4.4% | 57.0%
CSc1cccc(NC(=S)N(CCCN2CCC(C)CC2)Cc2cccs2)c1 | ? | -2.6 | -5.0 | nt | ?
Cc1ccc(N(CC(=O)NC(C)(C)C)C(=O)CS(=O)CC(=O)Nc2ccc3c(c2)OCO3)cc1 (centres undefined) | ? | 0.4 | -8.5 | -1.2% | 71.9%
SMILES | Pf growth 96h | Cycloheximide cs | Shiga toxin inh | NS1 function inh | Pf growth 48h
Cc1cccn2cc(-c3cccc(S(=O)(=O)N4CCOCC4)c3)nc12 | -8.6% | -1.8 | 12.6 | 13.1% | -14.5%
CCOC(=O)c1cc(-c2ccccc2)sc1NC(=O)C(C)N1C(=O)NC(C)(c2ccc(Cl)cc2)C1=O (centres undefined) | 9.28µM* | -2.1 | -2.8 | 17.9% | nt
Cc1cc(/C=C2\NC(=S)N(C)C2=O)ccc1N1CCCC1 | i | 32.8* | 94.6* | -2.2% | 286.5%
COc1ccc(S(=O)(=O)N2CCN(Cc3ccc4c(c3)OCO4)CC2)cc1 | 18.8% | -4.5 | -2.0 | -1.9% | 2.8%
Cc1ccc(C)c(NC(=S)N(CCc2ccncc2)C(C)C)c1 | 20.9% | -0.7 | -4.3 | nt | -18.3%
O=C(COc1ccc(Cl)cc1Cl)NCc1ccco1 | ? | 28.7* | 125.5* | -20.5% | 55.3%
CC(CC(=O)NCC1CCCO1)c1ccccc1 (centres undefined) | 56.5% | -9.1 | -11.0 | 0.9% | -0.1%
COc1cccc(CN2CCNC(=O)C2CC(=O)N(C)C2CCOCC2)c1 (centres undefined) | -13.6% | 2.0 | -5.9 | 0.5% | 19.3%
Cc1ccc(-c2nnc(SCC(=O)NC3CC3)o2)cc1 | 1.6% | 23.8* | 60.8* | -2.6% | 13.7%
